From the supplement of paper PMC10849652
The full data set covers some 7,900 targets. This sample favours those with a hit. About 0.6% of all pairs of compound and target were hits.

These targets were tested with CC1=CC=C(C=C1)SC2=C3C=C(SC3=CN=C2)C(=O)N (assay: log2 fold change, soluble protein after heating vs DMSO (PISA); higher = thermal stabilisation; K562 cells, 10 uM, 30 min; active = over 0.2 and 3.5 SD of the protein, either way, in both replicates (recomputed)).
Summary of the method: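 K562 cells at 2×10^6 cells/mL were exposed to 10 μM compound for 30 min, then aliquots were heated for 3 min across 48°C-58°C, pooled, and extracted in PBS containing 0.5% NP-40 at 4°C. The supernatant after 21,000xg for 90 min was taken as soluble protein and measured by TMTpro 16plex LC-MS/MS with channel sums equalised. Thermal stability is reported relative to control samples, with values from duplicates. Fold changes are given on a log2 scale.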

UniProt Q14157, sequence (Q14157 whole entry, looked up): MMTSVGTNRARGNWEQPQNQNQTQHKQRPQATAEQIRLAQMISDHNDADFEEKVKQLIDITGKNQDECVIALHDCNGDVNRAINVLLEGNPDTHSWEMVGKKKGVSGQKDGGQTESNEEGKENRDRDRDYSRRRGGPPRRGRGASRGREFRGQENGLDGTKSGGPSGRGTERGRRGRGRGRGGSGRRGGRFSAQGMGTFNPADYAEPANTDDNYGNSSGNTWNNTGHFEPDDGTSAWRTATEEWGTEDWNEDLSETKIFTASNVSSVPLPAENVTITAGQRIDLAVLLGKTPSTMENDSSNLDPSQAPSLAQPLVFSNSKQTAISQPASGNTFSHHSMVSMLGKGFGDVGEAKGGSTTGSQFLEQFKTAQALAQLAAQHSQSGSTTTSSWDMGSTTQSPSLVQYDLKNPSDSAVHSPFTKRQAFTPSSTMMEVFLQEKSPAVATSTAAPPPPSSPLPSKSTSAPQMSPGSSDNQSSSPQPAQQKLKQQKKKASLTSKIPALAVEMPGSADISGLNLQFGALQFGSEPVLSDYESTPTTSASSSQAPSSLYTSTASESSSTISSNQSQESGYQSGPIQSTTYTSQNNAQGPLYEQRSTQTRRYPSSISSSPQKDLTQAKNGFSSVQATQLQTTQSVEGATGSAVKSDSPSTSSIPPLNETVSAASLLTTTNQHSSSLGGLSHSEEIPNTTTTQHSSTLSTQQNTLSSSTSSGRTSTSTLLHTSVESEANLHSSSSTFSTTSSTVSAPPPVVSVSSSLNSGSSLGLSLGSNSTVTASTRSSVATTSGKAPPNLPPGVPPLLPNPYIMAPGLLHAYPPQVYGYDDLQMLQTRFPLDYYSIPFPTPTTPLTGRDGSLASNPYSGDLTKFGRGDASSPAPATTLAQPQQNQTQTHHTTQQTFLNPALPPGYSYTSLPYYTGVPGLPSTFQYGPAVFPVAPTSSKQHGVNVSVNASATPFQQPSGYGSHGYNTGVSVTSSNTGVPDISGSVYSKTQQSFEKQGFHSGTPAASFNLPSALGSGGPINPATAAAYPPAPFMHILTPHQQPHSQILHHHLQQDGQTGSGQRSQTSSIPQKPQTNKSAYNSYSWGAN
UniProt P57081, sequence (P57081 whole entry, looked up): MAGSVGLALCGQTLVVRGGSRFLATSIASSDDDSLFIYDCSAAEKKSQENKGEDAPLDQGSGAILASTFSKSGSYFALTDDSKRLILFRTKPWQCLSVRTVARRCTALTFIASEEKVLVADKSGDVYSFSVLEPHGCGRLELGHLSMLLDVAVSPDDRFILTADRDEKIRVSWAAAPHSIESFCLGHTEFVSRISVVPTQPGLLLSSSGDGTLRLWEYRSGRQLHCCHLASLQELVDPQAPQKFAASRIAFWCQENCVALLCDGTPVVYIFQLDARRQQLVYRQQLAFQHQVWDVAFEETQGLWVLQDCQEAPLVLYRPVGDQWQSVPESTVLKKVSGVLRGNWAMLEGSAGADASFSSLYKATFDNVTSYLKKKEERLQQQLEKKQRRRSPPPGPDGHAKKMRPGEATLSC
UniProt Q86Y07, sequence (Q86Y07 whole entry, looked up): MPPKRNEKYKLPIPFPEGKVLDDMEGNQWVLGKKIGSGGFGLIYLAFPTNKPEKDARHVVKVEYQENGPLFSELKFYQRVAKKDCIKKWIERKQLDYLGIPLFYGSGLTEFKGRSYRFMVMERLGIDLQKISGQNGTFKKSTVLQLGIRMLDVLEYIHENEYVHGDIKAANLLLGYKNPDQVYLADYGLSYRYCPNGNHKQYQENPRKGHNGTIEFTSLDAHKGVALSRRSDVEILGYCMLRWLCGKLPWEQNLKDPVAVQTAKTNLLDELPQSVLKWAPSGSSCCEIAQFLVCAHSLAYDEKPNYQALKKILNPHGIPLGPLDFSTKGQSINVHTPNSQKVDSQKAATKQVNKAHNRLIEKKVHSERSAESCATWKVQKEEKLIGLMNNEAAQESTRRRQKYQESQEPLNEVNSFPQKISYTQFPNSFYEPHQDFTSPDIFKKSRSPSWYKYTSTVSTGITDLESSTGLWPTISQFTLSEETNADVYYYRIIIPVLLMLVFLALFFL
UniProt Q7Z392, sequence (Q7Z392 whole entry, looked up): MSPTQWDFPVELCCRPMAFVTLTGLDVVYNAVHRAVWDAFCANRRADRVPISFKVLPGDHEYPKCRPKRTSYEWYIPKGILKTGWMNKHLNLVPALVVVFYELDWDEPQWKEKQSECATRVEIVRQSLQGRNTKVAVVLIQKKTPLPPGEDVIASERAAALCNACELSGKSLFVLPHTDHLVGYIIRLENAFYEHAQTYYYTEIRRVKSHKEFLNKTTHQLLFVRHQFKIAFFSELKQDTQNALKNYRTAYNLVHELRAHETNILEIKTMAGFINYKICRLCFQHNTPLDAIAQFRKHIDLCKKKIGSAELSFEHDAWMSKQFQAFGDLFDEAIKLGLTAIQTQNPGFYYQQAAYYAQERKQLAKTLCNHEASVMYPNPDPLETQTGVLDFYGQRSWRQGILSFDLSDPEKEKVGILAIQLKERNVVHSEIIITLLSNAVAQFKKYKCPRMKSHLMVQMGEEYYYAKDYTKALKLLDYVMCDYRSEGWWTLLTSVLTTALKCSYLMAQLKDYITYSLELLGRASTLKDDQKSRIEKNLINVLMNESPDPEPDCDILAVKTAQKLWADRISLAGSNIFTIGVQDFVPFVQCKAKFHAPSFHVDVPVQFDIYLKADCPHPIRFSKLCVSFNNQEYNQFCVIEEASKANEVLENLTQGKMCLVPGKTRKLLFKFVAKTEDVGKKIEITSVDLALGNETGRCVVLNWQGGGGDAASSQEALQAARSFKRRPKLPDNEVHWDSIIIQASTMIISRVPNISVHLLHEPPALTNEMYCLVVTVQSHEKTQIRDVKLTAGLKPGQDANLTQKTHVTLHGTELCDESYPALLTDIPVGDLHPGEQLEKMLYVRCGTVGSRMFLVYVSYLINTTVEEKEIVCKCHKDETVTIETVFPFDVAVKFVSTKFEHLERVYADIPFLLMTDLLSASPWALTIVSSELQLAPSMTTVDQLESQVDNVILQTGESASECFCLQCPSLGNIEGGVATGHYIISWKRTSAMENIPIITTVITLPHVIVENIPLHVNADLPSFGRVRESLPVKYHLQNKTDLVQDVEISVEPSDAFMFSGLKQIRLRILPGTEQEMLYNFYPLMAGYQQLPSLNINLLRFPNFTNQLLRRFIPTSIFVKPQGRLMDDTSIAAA
UniProt Q9BTX3, sequence (Q9BTX3 whole entry, looked up): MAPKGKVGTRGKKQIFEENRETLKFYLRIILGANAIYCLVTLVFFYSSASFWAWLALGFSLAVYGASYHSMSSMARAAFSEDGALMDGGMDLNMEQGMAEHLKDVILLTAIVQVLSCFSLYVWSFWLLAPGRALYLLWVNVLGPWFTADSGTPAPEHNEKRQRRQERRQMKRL
UniProt Q7Z3J2, sequence (Q7Z3J2 whole entry, looked up): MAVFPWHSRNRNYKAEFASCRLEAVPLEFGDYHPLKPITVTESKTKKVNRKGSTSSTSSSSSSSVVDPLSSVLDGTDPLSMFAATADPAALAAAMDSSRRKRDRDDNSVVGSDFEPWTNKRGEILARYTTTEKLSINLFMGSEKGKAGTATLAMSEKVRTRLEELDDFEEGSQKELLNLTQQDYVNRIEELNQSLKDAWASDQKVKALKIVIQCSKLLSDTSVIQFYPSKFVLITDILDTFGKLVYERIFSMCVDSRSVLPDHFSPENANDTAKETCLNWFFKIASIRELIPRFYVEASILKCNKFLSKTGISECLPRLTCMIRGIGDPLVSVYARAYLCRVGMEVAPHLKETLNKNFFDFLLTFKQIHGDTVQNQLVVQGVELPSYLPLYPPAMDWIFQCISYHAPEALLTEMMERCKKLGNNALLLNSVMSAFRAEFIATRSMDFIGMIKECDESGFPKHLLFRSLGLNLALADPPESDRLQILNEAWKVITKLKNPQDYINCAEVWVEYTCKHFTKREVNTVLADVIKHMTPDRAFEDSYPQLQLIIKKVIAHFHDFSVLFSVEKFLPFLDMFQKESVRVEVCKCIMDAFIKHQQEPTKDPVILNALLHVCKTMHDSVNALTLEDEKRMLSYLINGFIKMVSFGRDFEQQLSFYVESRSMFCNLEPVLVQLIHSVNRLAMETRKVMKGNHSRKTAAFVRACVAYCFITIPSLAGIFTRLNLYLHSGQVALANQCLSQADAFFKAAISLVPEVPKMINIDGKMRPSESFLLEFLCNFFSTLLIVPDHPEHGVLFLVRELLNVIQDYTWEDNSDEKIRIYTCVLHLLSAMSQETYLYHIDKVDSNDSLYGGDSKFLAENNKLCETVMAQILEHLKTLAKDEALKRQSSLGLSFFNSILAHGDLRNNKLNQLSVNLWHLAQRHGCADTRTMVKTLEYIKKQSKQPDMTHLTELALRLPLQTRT
UniProt Q99757, sequence (Q99757 whole entry, looked up): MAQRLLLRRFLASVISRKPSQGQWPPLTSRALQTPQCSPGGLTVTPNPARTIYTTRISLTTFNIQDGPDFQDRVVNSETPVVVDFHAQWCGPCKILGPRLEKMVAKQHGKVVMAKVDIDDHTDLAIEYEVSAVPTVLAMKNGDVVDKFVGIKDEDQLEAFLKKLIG
UniProt Q9H3M7, sequence (Q9H3M7 whole entry, looked up): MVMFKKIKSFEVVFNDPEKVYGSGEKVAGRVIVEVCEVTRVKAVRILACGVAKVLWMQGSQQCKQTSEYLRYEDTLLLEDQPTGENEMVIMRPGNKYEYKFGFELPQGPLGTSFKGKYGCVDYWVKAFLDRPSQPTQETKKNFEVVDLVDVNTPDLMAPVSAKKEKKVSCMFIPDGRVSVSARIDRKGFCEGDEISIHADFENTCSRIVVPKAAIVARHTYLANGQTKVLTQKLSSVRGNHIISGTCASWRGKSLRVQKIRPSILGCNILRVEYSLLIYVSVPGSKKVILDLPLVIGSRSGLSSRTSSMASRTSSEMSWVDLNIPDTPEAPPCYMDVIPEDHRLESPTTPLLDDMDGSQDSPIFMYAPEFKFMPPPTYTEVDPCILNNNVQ
UniProt Q9UDW1, sequence (Q9UDW1 whole entry, looked up): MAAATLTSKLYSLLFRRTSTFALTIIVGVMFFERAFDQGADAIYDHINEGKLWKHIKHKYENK

Target | log2 fold change
WDR4 (UniProt P57081) | 0.173 (inactive)
VPS35L (UniProt Q7Z3J2) | -0.052 (inactive)
UBA6 | 0.032 (inactive)
UQCR10 (UniProt Q9UDW1) | 0.069 (inactive)
TRAPPC11 (UniProt Q7Z392) | -0.014 (inactive)
TXN2 (UniProt Q99757) | -0.009 (inactive)
UBAP2L isoform 1 (UniProt Q14157) | -0.016 (inactive)
TMEM208 (UniProt Q9BTX3) | 0.037 (inactive)
UBAP2L isoform 5 (UniProt Q14157) | 0.017 (inactive)
TXNIP (UniProt Q9H3M7) | -0.115 (inactive)
VRK2 (UniProt Q86Y07) | 0.01 (inactive)
WDR61 (UniProt Q9GZS3) | 0.001 (inactive)
USP48 isoform 8 (UniProt Q86UV5) | -0.054 (inactive)
